Records with an inconclusive call do not appear. The source made the active and inactive calls. The calls were made as follows: active = hit-call score of the fitted dose curve at least 0.9, where 1 is the maximum; inconclusive = response in the unintended direction; inactive = score below 0.9.

What is called AC50 is the concentration at which the activity in the assay is half-maximal.

Cytochrome P450 3A4 (Homo sapiens), sequence (P08684 whole entry, looked up): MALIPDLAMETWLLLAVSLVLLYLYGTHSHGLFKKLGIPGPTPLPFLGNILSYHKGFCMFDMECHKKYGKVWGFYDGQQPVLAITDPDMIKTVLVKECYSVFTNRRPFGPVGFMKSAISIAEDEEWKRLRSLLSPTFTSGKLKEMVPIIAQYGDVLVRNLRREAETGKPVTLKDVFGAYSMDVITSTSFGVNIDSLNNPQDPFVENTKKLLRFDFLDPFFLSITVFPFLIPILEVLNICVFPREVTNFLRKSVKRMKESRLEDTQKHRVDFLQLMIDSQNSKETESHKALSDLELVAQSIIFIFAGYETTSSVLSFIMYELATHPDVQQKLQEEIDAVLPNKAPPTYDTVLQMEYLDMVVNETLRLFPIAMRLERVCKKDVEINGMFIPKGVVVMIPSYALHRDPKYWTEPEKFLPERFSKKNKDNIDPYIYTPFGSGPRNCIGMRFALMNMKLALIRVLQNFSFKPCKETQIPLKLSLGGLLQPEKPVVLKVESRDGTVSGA

Read-out in the test: Cytochrome P450 3A4 (Homo sapiens) (UniProt P08684)
Put plainly: CLD_CYP3A4_48hr: CellzDirect (CLD) Gene Expression Assay for xenobiotic metabolism (CYP3A4) at 48 hours (AID 2283698). The method, then:
CLD_48hr is a cell-based, multiplexed-readout assay that uses hepatocyte, a human liver primary cell, with measurements taken at 48 hours after chemical dosing in a 96-well plate.CLD_CYP3A4_48hr is one of 16 assay component(s) measured or calculated from the CLD_48hr assay. It is designed to make measurements of mRNA induction, a form of inducible reporter, as detected with chemiluminescence signals by Quantitative Nuclease Protection Assay (qNPA) technology.Data from the assay component CLD_CYP3A4_48hr was analyzed at the endpoint, CLD_CYP3A4_48hr, in the positive analysis fitting direction relative to DMSO as the negative control and baseline of activity. Using a type of inducible reporter, gain-of-signal activity can be used to understand changes in the reporter gene as they relate to the gene CYP3A4. Furthermore, this assay endpoint can be referred to as a primary readout. To generalize the intended target to other relatable targets, this assay endpoint is annotated to the cyp intended target family, where subfamily is xenobiotic metabolism.
Human hepatocyte cultures were treated daily for two consecutive days with fresh dosing solutions containing appropriate concentrations of the 320 ToxCast chemicals (chemical identities were blinded to CellzDirect and other ToxCast collaborators), vehicle control (0.2% DMSO), and positive control inducers as summarized in Table 1. Due to the large number of treatment groups and chemicals examined, the ToxCast chemicals were divided into two groups (spanning two independent cultures of hepatocytes from separate donor preparations (Hu778: ToxCast plates 1 and 2; Hu776: ToxCast plates 3 and 4). Each preparation of human hepatocyte cultures was treated with respective vehicle control, medium only control, set of six positive controls/reference chemicals for the five hepatic receptor pathways, and a subset of eight of the ToxCast chemicals (indoxacarb, pyrithiobac-sodium, norflurazon, cyhalofop-butyl, methomyl, thiram, acetochlor, and propiconazole). These replicate data, coupled with internal replicates designed within the blinded ToxCast chemical library, provided additional data to evaluate interindividual differences between hepatocyte preparations and their potential impact on chemical profiles.Cell morphology and integrity were evaluated using phase-contrast microscopy as an indicator of hepatocyte cell health (Tyson & Green, 1987). Cultures for each treatment group (i.e., media, vehicle [0.2% DMSO], positive control inducers [multiple concentrations], and the ToxCast chemicals [multiple concentrations]) were observed and cell morphology was assessed relative to vehicle control cultures at each harvest time point (0, 6, 24, or 48 h). […] Images were evaluated at the conclusion of the study to assess changes in cell integrity and account for the effects of chemical exposure on uncharacteristic changes in concentration-dependent gene expression profiles. The results from these determinations of apparent cytotoxicity were annotated (yes/no) alongside the corresponding qNPA data for reference.At the conclusion of each treatment period, hepatocyte cultures (96-well) were washed with 1 volume of HBSS, lysed by addition of 25 ul ArrayPlate lysis buffer (HTG, Tucson, AZ), and 70 ul/well of Denaturation Oil, denatured by incubation at 95C for 10 min, and frozen at approximately -70C until analysis by nuclease protection assay (qNPA) (Roberts et al., 2007). For qNPA analysis, cell lysates were thawed at 50C for approximately 30 min, qNPA probes were added, and samples were incubated at 95C for 10 min to begin the detection process by denaturing the target RNA, dissociating the duplexes and secondary structure hybridization. At the conclusion of the hybridization period, S1 nuclease reagent was added to each sample to digest all nonprotected nucleotides at 50C for 60-90 min. […]
Consider `CCOC(=O)NCCOc1ccc(Oc2ccccc2)cc1`, for which the outcome was inactive.

Consider `Oc1ccc(C(c2ccc(O)cc2)C(Cl)(Cl)Cl)cc1`, for which the call was inactive.

As to `COCCO`, the result was inactive.

Regarding `CCOC(=O)[C@H](C)Oc1ccc(Oc2nc3ccc(Cl)cc3o2)cc1`, the call was inactive.

With `COc1c(Cl)ccc(Cl)c1C(=O)O`, the result was inactive.

As for `CCSC(=O)N(CC(C)C)CC(C)C`, the compound was called inactive.

`CCOC(=O)COc1cc(-n2ncc(C(F)(F)F)c(C)c2=O)c(F)cc1Cl`: the AC50 was 5.32 µM (active).

For the compound `COC(=O)CSc1cc(N=c2sc(=O)n3n2CCCC3)c(F)cc1Cl`, the AC50 is 4.08 µM (active).

Take `CN(C)C(=O)Nc1ccc(Cl)c(Cl)c1`: the call was inactive.

`c1ccc(Nc2ccccc2)cc1`: the outcome was inactive.

`CCCCOC(=O)[C@@H](C)Oc1ccc(Oc2ccc(C(F)(F)F)cn2)cc1`: the compound was classed as inactive.

`CCNc1nc(N)nc(Cl)n1`: the compound was called inactive.

As to `COC(=O)c1cccc(C)c1S(=O)(=O)NC(=O)Nc1nc(OCC(F)(F)F)nc(N(C)C)n1`, the AC50 was 20 µM (active).

On to `OB(O)O`, for which the result was inactive.

In the case of `CCCCC(CC)CN1C(=O)C2C3C=CC(C3)C2C1=O` (stereo not given), the AC50 is 20 µM (active).

For `CSC(=O)c1cccc2nnsc12`, the outcome was inactive.

Take `COC(=O)c1c(Cl)nn(C)c1S(=O)(=O)NC(=O)Nc1nc(OC)cc(OC)n1`: the AC50 was 6.72 µM (active).

Turning to `CCCCOC(=O)C(C)Oc1ccc(Oc2ccc(C(F)(F)F)cn2)cc1` (stereo not given), the compound was called inactive.

Consider `CCC(C)OC(=O)N1CCCCC1CCO` (stereo not given), for which the call was inactive.

As for `CC1(C)C(C=C(Cl)Cl)C1C(=O)OCc1cccc(Oc2ccccc2)c1` (stereo not given), the compound was called inactive.

Turning to `S=C([S-])NCCNC(=S)[S-].[Mn+2]`, the result was inactive.

On to `CC(C)(C)[C@@H](O)[C@@H](Cc1ccc(Cl)cc1)n1cncn1`, for which the AC50 is 2.15 µM (active).

Consider `O=C(O)C1(C(=O)Nc2ccc(Cl)cc2Cl)CC1`, for which the compound was called inactive.

`CCCN(CCC)c1c([N+](=O)[O-])cc(C(F)(F)F)c(N)c1[N+](=O)[O-]`: the AC50 is 7.62 µM (active).

Consider `CCCCCOC(=O)COc1cc(N2C(=O)C3=C(CCCC3)C2=O)c(F)cc1Cl`, for which the call was inactive.

Turning to `CCCN(CCC)C(=O)SCC`, the compound was called inactive.

As to `C#CCOC(=O)[C@@H](C)Oc1ccc(Oc2ncc(Cl)cc2F)cc1`, the compound was called inactive.

As for `CCN(Cc1c(F)cccc1Cl)c1c([N+](=O)[O-])cc(C(F)(F)F)cc1[N+](=O)[O-]`, the AC50 was 1.9 µM (active).

Take `CCOC(=O)C(C)Oc1ccc(Oc2cnc3cc(Cl)ccc3n2)cc1` (stereo not given): the compound was classed as inactive.

Turning to `Cc1nn(C)c(Oc2ccccc2)c1C=NOCc1ccc(C(=O)OC(C)(C)C)cc1`, the outcome was inactive.

These data come from PubChem BioAssay (EPA / NIEHS).
